Source: PubChem BioAssay
The sample as a whole holds a higher share of hits than the screen did.
AmpC detergent = blocks E. coli AmpC beta-lactamase in detergent assay | hit rate 0.041% among 370,000 | AmpC hydrolysis of nitrocefin, absorbance 480 nm, 0.01% Triton | Potency, µM (series often up to 114 µM), for the others: at the top dose activity change, negative = inhibition, hits mostly inhibitors | P00811;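 also: potency is read from the fitted curve at half-maximal effect; 0% = no-compound wells and -100% = no-enzyme wells; nearly all actives have a fitted effect of over 25% in size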
Target sequence (P00811 whole entry, looked up): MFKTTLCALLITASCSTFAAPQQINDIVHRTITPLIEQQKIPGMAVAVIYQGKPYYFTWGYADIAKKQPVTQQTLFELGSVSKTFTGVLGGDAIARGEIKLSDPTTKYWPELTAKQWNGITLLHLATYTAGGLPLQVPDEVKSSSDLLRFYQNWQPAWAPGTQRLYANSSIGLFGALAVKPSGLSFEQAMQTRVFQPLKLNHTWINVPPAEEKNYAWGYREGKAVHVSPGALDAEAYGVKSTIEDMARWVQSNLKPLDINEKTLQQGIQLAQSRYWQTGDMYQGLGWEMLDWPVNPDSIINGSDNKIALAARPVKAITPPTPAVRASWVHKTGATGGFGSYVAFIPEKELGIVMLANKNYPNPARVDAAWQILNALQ
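20 mM phosphate pH 7.0 + 0.01% (detergent screen) or 0.0001% Triton X-100; 5.3 nM AmpC reagent; cpd preinc 15 min RT; nitrocefin (800 uM stock) to start; A480 q20 s × 4 min; Activity was normalised to no-enzyme and no-compound control wells.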
NS1 function inh = influenza NS1 inhibition; Potency, µM (top dose mostly 46.1 µM), inactives show top-dose activity, positive = more growth; hit rate 0.4% among 270,000; AID 2326; calls by dose curve; also: potency is read from the fitted curve at half-maximal effect; actives are rising curves; nearly all actives have a fitted effect of over 50% in size
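A cell-based growth assay was used: compounds that relieve NS1-induced slow growth of budding yeast raise OD600. Assay medium was yeast nitrogen base with ammonium sulphate and -URA supplement, pH 6.0, with 2% galactose.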
Cycloheximide cs = affects cycloheximide protein synthesis inhibition readout, counter-screen. max response, %. cell reporter, cycloheximide protein synthesis inhibition counterscreen. hit rate 12% among 300,000; in the data active = max response mostly above about 13%, no sharp cut-off; inactive = mostly below about 14%; also: read at 38.3 µM for the half of the compounds with a filed dose; 0% is about no effect
Shiga inhibitor = Shiga toxin inhibition; Vero cells, Shiga toxin protein synthesis inhibition reporter; inhibition, % at 38.7 µM; hit rate 9.2% among 290,000; AID 2315; in the data active = inhibition mostly above about 28%, no sharp cut-off; inactive = mostly below about 43%; also: 0% is about no effect
AmpC no deterg = blocks E. coli AmpC beta-lactamase in detergent-free assay. Potency, µM (titrated, usually from 57.1 µM), without a hit: at the top dose activity change, negative = inhibition, most hits filed as inhibitors. hit rate 0.52% among 330,000. AmpC nitrocefin hydrolysis, absorbance 480 nm, 0.0001% Triton. AID 485341;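 also: potency is read from the fitted curve at half-maximal effect; plate controls were no compound for no effect and no enzyme for full effect; nearly all actives have a fitted effect of over 20% in size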
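20 mM phosphate pH 7.0 + 0.01% (detergent screen) or 0.0001% Triton X-100; 5.3 nM AmpC reagent; cpd preinc 15 min RT; nitrocefin (800 uM stock) to start; A480 q20 s × 4 min; Activity was normalised to no-enzyme and no-compound control wells.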
* hit, by the source's call; ? = inconclusive; · = no result given; + = active, no number. Unless noted, calls follow the shape of the dose curve; as a rule, active = well fitted curve in the direction sought with a large enough effect; inconclusive = small, poorly fitted or top-dose-only effect, or another doubt; inactive = no such curve, though single readings can be large; an effect the other way counts as inactive or inconclusive.

SMILES | AmpC detergent | NS1 function inh | Cycloheximide cs | Shiga inhibitor | AmpC no deterg
Cn1c(=O)c2sccc2n(Cc2cccc(Br)c2)c1=O | -16% | 0% | -2 | -6 | -19%
Cn1cc(Cl)c(C(=O)N/N=C/c2ccc(OS(=O)(=O)c3ccccc3)cc2)n1 | ? | -22% | 21 | -13 | -16%
N#Cc1nc(-c2ccc(Cl)cc2)oc1NCC1CCCO1 (stereo unspecified) | 4% | -12% | 21* | 108* | 5%
O=Cc1cn(-c2ccccc2)nc1-c1ccccc1 | ? | -32% | 44* | 45* | -15%
CCOc1ccc(C2C(C#N)=C(N)N3C(=C2C#N)Sc2ccccc23)cc1 (stereo unspecified) | ? | ? | 26* | 65* | -40%
CCC12CN3CC(C)(CN(C1)C3c1ccc(O)cc1O)C2=O (stereo unspecified) | 11% | · | · | · | ·
COc1ccc(C(=O)Nc2nc(-c3cccs3)c(NC(C)=O)s2)cc1 | -9% | 9% | -2 | 38 | -27%
O=C(O)COc1ccc(/C=C/c2nc(-c3ccccc3O)n[nH]2)cc1 | -3% | 15% | 7 | · | -24%
COc1ccc(NC(=O)/C(Cl)=C(/Cl)S(=O)Cc2ccccc2Cl)cn1 (stereo unspecified) | 0% | · | -10 | -10 | -30%
O=C(Nc1cccnc1)c1cc(-c2cc(Cl)ccc2O)n[nH]1 | 6% | 3% | 39* | 91* | -37%
O=C(O)CCCC(=O)N1N=C(c2ccccc2)CC1c1ccc2nccnc2c1 (stereo unspecified) | -6% | 8% | 8 | -2 | -9%
CCN(CC)C(=O)c1ccc(-c2cccs2)s1 | ? | -36% | 56* | 93* | -4%
O=C(NCC1CCCO1)c1cc2ccccc2nc1Cl (stereo unspecified) | 0% | · | 28* | 76* | -6%
COc1ccccc1CNC(=O)CSc1ccc(C)cc1 | -4% | 16% | 15 | 14 | -43%
CCOc1cc(C(=O)NCc2ccc3c(c2)CCN3C(=O)CC)cc(OCC)c1OCC | 5% | · | · | · | ·
Cc1oc(CC(C)C)cc1C(=O)Nc1ccc(C(=O)O)cc1 | -15% | -134% | 57* | 43 | -24%
COc1ccccc1OCCCn1c(=O)oc2ccc(C)cc21 | ? | -46% | -3 | 47 | 17%
CCCc1cc(=O)n2[nH]c(C)nc2n1 | -7% | -3% | -5 | 19 | -20%
NC(=O)c1ccccc1OCc1nnc(-c2ccccc2Br)o1 | -7% | 10% | 19 | 65* | -12%
C/C(=N/Nc1cc(-c2ccccc2)nc(-c2ccccc2)n1)c1ccc(O)cc1 | 2% | -37% | 23* | 31 | -8%
COc1ccc(-c2nnc3n2N=C(c2c(OC)cccc2OC)CS3)cc1 | · | · | 15 | 9 | ·
CC(=O)c1sc(NC(=O)c2ccccc2C)nc1C | 8% | · | 47* | 51 | -26%
CCOC(=O)CN1N=C(/C=C/c2ccc(C)cc2)CCC1=O | -8% | -2% | 21 | 47* | 116%
Cc1ccc(OCCn2c(=S)[nH]c3ccccc32)c(C(C)C)c1 | -2% | 3% | 0 | -5 | -41%
O=C(CN1CCCCC1)N/N=C/c1ccccc1Br | -12% | 4% | 9.1* | 21 | -15%
SMILES | AmpC detergent | NS1 function inh | Cycloheximide cs | Shiga inhibitor | AmpC no deterg
Cc1c(CNC2CCCCC2)c(C(=O)O)c(C)n1Cc1ccc(Cl)cc1 | 12% | · | · | · | ·
Cc1cccc(NC(=O)c2ccc3ccccc3n2)c1C | 3% | -7% | 23* | 186* | 1%
COc1ccc(Cc2nc3ccc(C(=O)N(C)C(C)c4ccon4)cc3o2)cc1 (stereo unspecified) | 0% | 11% | 41* | 49* | 86%
CC(C)n1c(NCc2nc3ccccc3n2C)nc2ccccc21 | -11% | -2% | 1 | 0 | -46%
COc1ccccc1NC(=O)CSc1sc2c(O)cc(=O)[nH]c2c1C#N | -1% | 28% | -4 | 1 | -39%
O=C(Nc1cccc(F)c1)Nc1ccc2c(c1)OCO2 | ? | -37% | 59* | 85* | -32%
CC(C)(C)c1ccc(C(=O)NCCC(=O)N2CCCC2)cc1 | -11% | -18% | 40* | 96* | 25%
COc1ccc(CCNC(=O)C/C(C)=N/NC(=O)c2cnccn2)cc1 | 0% | 1% | 36* | 41* | 10%
O=c1oc2ccccc2n1CCCOc1ccccc1 | -14% | -5% | 33* | 95* | ?
O=C(c1ccco1)N1CCN(c2nc3ccccc3n3nnnc23)CC1 | 3% | 3% | 24* | 36* | -12%
COc1ccc(NC(=O)Cn2ccn(-c3ccc(F)c(F)c3)c(=O)c2=O)cc1Cl | 23% | · | · | · | ·
COc1ccccc1OCCSc1nc(N)cc(N)n1 | ? | 12% | 22 | + | -6%
Cn1ncc2c(NNC(=O)Cc3ccccc3)ncnc21 | -10% | 1% | -4 | -6 | -47%
CCN(CC)S(=O)(=O)c1csc(C(=O)Nc2ccccn2)c1 | 0% | -18% | 22* | + | -19%
O=C(Nc1nc2ccc(Cl)cc2s1)c1ccc(S(=O)(=O)N2CCCC2)cc1 | -2% | · | · | · | ·
Cc1ccc(CSc2nc3ccc(NC(=O)COc4ccccc4F)cc3s2)cc1 | 11% | · | · | · | ·
CN1CCc2c(sc3c2C(=O)NC(c2ccco2)N3)C1 (stereo unspecified) | -10% | 11% | 4 | -1 | -7%
CN1CCN(c2ccc(NC(=O)c3ccc4c(c3)OCO4)cc2)CC1 | -12% | -2% | 42* | 72* | -27%
COc1ccc([C@@H]2[C@@H]3C(=O)N(C(C)(C)C)C(=O)[C@@H]3[C@]3(Cc4ccccc4)C(=O)N(c4ccc(Br)cc4)C(=O)N23)cc1 | ? | -10% | 12* | 9 | -18%
COc1ccc(C(=O)NNC(=O)Cc2nc3ccccc3n2C)cc1 | · | · | · | · | -18%
CCOC(=O)c1[nH]c2ccccc2c1NC(=O)NC(C)C | 0% | 1% | -1 | 11 | 0%
CCCCNC(=O)N(C)c1nc2ccccc2s1 | 1% | -10% | 50* | 68* | 2%
COc1ccc(CNC(=O)C2CCCN(S(=O)(=O)c3ccc(-n4cnnn4)cc3)C2)cc1 (stereo unspecified) | 4% | 2% | -6 | 29 | -1%
O=C(Nc1ccc(-c2csc(Nc3ccc(Cl)cc3)n2)cc1)c1cccc(C(F)(F)F)c1 | -9% | 11% | -3 | -5 | ?
COc1ccc2cc3cc(C(=O)NCc4ccc(C)cc4)oc3nc2c1 | -1% | · | · | · | ·
COc1ccc(-c2cc(=O)c3cc(OC)ccc3o2)cc1 | ? | -6% | 55 | 66* | -17%
COc1ccc(S(=O)(=O)N(C)C)cc1NC(=O)Cc1c[nH]c2ccccc12 | -12% | · | -2 | 1 | 22µM*
Cc1ccc2cccc(NC(=S)NC(=O)c3ccn(C)n3)c2n1 | 2% | 8% | -1 | -7 | 6%
Cc1nc(Nc2cc(F)ccc2C)c2nnn(Cc3ccccc3)c2n1 | ? | -25% | 1 | 9 | -14%
